Experimental data taken from PubChem BioAssay (NCATS).
“And” between values parts separate entries of the source, which are not always exact repeats. Identical values can stand only once. Results filed as inconclusive are left out. Values without a mark were called inactive. Calls come from the whole dose curve; as a rule, active = well fitted inhibition curve with a large enough effect in the signal ratio, with a control signal flat (not every such curve was filed as active); inconclusive = small, poorly fitted or top-dose-only effect, or effect the other way, or a change in a side signal; inactive = no such curve, though single readings can be large or run the other way; the % refers to the signal ratio. Peptide text beside a SMILES is read from it.

The molecules below were run against Retinoic acid receptor RXR-alpha (Homo sapiens) (UniProt P19793) (assay: qHTS assay for small molecule antagonists of retinoid X receptor alpha signaling (AID 588546)). Conditions: HEK293T RXRa-UAS-bla, beta-lactamase ratio, antagonist mode.
Retinoic acid receptor RXR-alpha (Homo sapiens), sequence (P19793 whole entry, looked up): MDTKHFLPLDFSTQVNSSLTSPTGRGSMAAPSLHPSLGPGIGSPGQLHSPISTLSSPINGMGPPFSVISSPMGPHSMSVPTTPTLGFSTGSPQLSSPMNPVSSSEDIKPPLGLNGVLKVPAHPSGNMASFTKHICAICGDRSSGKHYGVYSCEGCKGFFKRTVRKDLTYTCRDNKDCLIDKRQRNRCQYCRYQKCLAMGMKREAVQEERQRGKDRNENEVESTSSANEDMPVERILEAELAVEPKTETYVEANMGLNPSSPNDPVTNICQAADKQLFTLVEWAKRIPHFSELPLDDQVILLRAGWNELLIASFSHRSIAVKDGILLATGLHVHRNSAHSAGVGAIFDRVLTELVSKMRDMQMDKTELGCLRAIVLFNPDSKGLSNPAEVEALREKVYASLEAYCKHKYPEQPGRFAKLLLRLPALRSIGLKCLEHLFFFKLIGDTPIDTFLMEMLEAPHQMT
Description: NIH Chemical Genomics Center [NCGC] U.S. Environmental Protection Agency [EPA] National Institutes of Environmental Health Sciences [NIEHS] National Toxicology Program [NTP] NCGC Assay Overview The Retinoid X receptor (RXR), a nuclear hormone receptor is expressed in liver, spleen, placenta, epidermis, central nervous system. These receptors are able to form homo and heterodimers with other nuclear receptors and due to this heterodimerizing ability, RXR functions as master regulators producing diverse physiological effects. Three subtypes of RXR exist; alpha, beta and gamma. Retinoid X receptor alpha (RXR-alpha) has potential roles in metabolic signaling pathways, skin alopecia, dermal cysts, cardiac development, insulin sensitization etc. Therefore screening environmental chemicals on RXR-alpha signaling can be used for the studies focused on such therapeutic applications.
NCGC Assay Protocol Summary Using a beta-lactamase reporter-gene under control of Retinoid X receptor--alpha (RXR-alpha) response element, a cell-based assay [GeneBLAzer (RXR-alpha -UAS-bla assay developed by Invitrogen] was used to measure RXR-alpha ligands signaling. GeneBLAzer RXR-alpha -UAS-bla HEK293T cells were used with assay medium containing 2% charcoal-stripped FBS. The assay was performed in clear bottom black Greiner 1536-well plates. Library compounds were measured for their ability to inhibit the reporter gene activity. Compounds were screened in a titration series in 1536-well format. The fluorescence intensity (405 nm excitation, 460/530 nm emission) was measured using an EnVision plate reader. Data was normalized relative to 9-cis-retinoic acid control (500 nM, 100%), and DMSO only wells (basal, 0%). Concentration-response titration points for each compound were fitted to the Hill equation yielding concentrations of half-maximal inhibition (IC50) and maximal response (efficacy) values. qHTS protocol for RXR-alpha beta-lactamase assay in antagonist mode [Step] [Parameter] [Value] [Description] 1. Reagent; 5 uL; 2500 cells/well 2. Incubation; 37 C for 4 hrs 3. Compounds; 23 nL; 0.59 nM to 92 uM 4. Controls (DMSO); 23 nL 5. Agonist (Stimulator); 1uL; 9-cis-retinoic acid at 500 nM and 100 nM final concentrations 6. Incubation; 37 C for 18 hrs 7. Detection reagent; 1 uL of CCF4-dye 8. Incubation; RT for 2 hrs 9. Detection; Fluorescence; Envision plate reader
% is set by controls: 0 for no effect and ±100 for the full control effect.

| Compound | max response |
| --- | --- |
| c1ccc2[nH]c(-c3cscn3)nc2c1 | 14% and 3.02% |
| Cc1ccc(C)c(OCCCC(C)(C)C(=O)O)c1 | 1.18% and -8.41% |
| CNC[C@H](O)c1ccc(O)c(O)c1 | -4.11% |
| COc1c2occc2cc2ccc(=O)oc12 | 1.26% and 12.5% |
| CCCCC(CC)COC(=O)C(C#N)=C(c1ccccc1)c1ccccc1 (stereo not given) | -7.69% |
| Nc1nc(Cl)nc2c1ncn2[C@H]1C[C@H](O)[C@@H](CO)O1 | -2.35% |
| COc1cc(OC)c(C(=O)CCCN2CCCC2)c(OC)c1 | -23.6% |
| Nc1ccc(S(N)(=O)=O)cc1 | 9.55% |
| COC(=O)[C@H](Cc1ccccc1)NC(=O)[C@@H](N)CC(=O)O (H-Asp-Phe-OMe) | 1.69% and -7.67% |
| CN(C)c1ccc2nc3ccc(=[N+](C)C)cc-3sc2c1 | -3.23% |
| CS(=O)(=O)OCCCCOS(C)(=O)=O | 8.02% and 2.56% |
| Cc1cc(O)c2c(c1)C(=O)c1cc(O)cc(O)c1C2=O | -11.8% |
| CC1(C)NC(=O)N(c2ccc([N+](=O)[O-])c(C(F)(F)F)c2)C1=O | 1.48% |
| CCc1nc(N)nc(N)c1-c1ccc(Cl)cc1 | -13% |
| CCCc1cc(=O)[nH]c(=S)[nH]1 | 3.88% and 3.79% |
